Results from PubChem BioAssay AID1159580 (chemical genetic matrix, 2015).
Out of some 5,500 compounds screened, about 2,000 (36%) were called active. Not shown: some 18% with an inconclusive outcome. No stated cut-off is given here; in the data, active means normalized growth mostly below about 0.91 (no sharp cut-off); inconclusive means no clear call, values can overlap the other calls; inactive means mostly above about 0.92. The list shows a part of the results. Where a SMILES comes first, the peptide text is derived from it.

Assay: chemical genetic growth profiling, strain panel (AID 1159580);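 further: tested at 20 µM; growth read once vehicle control cultures reached saturation at 30 °C; 1 = growth at the plate median or of vehicle wells; lower values mean less growth of the strain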
Details: growth OD

Measured: normalized growth

CC(=O)N[C@@H](CC(=O)O)C(=O)N[C@@H](CCC(=O)O)C(=O)O (Ac-Asp-Glu-OH)
inactive: S. cerevisiae deletion strains, locus YJR075W, strain HOC1, active compounds read low 1.01 | S. cerevisiae deletion strains, locus YKL009W, strain mrt4, active compounds read low 0.987 | S. cerevisiae deletion strains, locus YKL068W, active compounds read low 0.997 | S. cerevisiae deletion strains, locus YKL085W, strain MDH1 (second series), active compounds read low 0.985 | S. cerevisiae deletion strains, locus YKL085W, strain MDH1, active compounds read low 0.985 | S. cerevisiae deletion strains, locus YKL160W, strain elf1, active compounds read low 1.01 | S. cerevisiae deletion strains, locus YKL190W, strain CNB1, active compounds read low 1.02 | S. cerevisiae deletion strains, locus YKR001C, strain vps1, active compounds read low 0.989 | S. cerevisiae deletion strains, locus YKR026C, strain gcn3, active compounds read low 1 | S. cerevisiae deletion strains, locus YKR091W, strain srl3, active compounds read low 0.996 | S. cerevisiae deletion strains, locus YLL001W, strain dnm1, active compounds read low 0.994 | S. cerevisiae deletion strains, locus YLL026W, active compounds read low 1 | S. cerevisiae deletion strains, locus YLL041C, strain sdh2, active compounds read low 1 | S. cerevisiae deletion strains, locus YLR027C, strain aat2, active compounds read low 1.01 | S. cerevisiae deletion strains, locus YLR039C, strain RIC1, active compounds read low 1.04 | S. cerevisiae deletion strains, locus YLR058C, strain SHM2, active compounds read low 1.01 | S. cerevisiae deletion strains, locus YLR102C, strain apc9, active compounds read low 0.984 | S. cerevisiae deletion strains, locus YLR113W, strain HOG1, active compounds read low 0.987 | S. cerevisiae deletion strains, locus YLR221C, strain rsa3, active compounds read low 1 | S. cerevisiae deletion strains, locus YLR258W, strain gsy2, active compounds read low 0.992 | S. cerevisiae deletion strains, locus YLR262C, strain YPT6 (second series), active compounds read low 1.02 | S. cerevisiae deletion strains, locus YLR262C, strain YPT6, active compounds read low 1.04 | S. cerevisiae deletion strains, locus YLR268W, strain sec22, active compounds read low 0.981 | S. cerevisiae deletion strains, locus YLR320W, strain mms22, active compounds read low 1 | S. cerevisiae deletion strains, locus YLR330W, strain CHS5, active compounds read low 1.02 | S. cerevisiae deletion strains, locus YLR342W, strain FKS1 (second series), active compounds read low 0.996 | S. cerevisiae deletion strains, locus YLR342W, strain FKS1, active compounds read low 1 | S. cerevisiae deletion strains, locus YLR357W, strain rsc2, active compounds read low 0.987 | S. cerevisiae deletion strains, locus YLR370C, strain arc18, active compounds read low 1.02 | S. cerevisiae deletion strains, locus YLR371W, strain rom2, active compounds read low 0.99 | S. cerevisiae deletion strains, locus YLR384C, strain iki3, active compounds read low 0.998 | S. cerevisiae deletion strains, locus YLR418C, strain cdc73, active compounds read low 0.982 | S. cerevisiae deletion strains, locus YML016C, strain PPZ1, active compounds read low 1.02 | S. cerevisiae deletion strains, locus YML032C, strain rad52, active compounds read low 0.985 | S. cerevisiae deletion strains, locus YML120C, strain ndi1, active compounds read low 1.01 | S. cerevisiae deletion strains, locus YML124C, strain tub3, active compounds read low 0.984 | S. cerevisiae deletion strains, locus YMR058W, strain fet3, active compounds read low 1.01 | S. cerevisiae deletion strains, locus YMR078C, strain ctf18, active compounds read low 1 | S. cerevisiae deletion strains, locus YMR125W, strain sto1, active compounds read low 0.987 | S. cerevisiae deletion strains, locus YMR129W, active compounds read low 1.01 | S. cerevisiae deletion strains, locus YMR205C, strain PFK2, active compounds read low 0.967 | S. cerevisiae deletion strains, locus YMR223W, strain ubp8, active compounds read low 0.983 | S. cerevisiae deletion strains, locus YMR231W, strain pep5, active compounds read low 1.01 | S. cerevisiae deletion strains, locus YMR263W, strain SAP30, active compounds read low 1.03 | S. cerevisiae deletion strains, locus YMR307W, strain GAS1, active compounds read low 1.01 | S. cerevisiae deletion strains, locus YNL067W, strain RPL9B, active compounds read low 1.02 | S. cerevisiae deletion strains, locus YNL071W, strain lat1, active compounds read low 1.02 | S. cerevisiae deletion strains, locus YNL128W, strain TEP1, active compounds read low 1.02 | S. cerevisiae deletion strains, locus YNL153C, strain GIM3, active compounds read low 1.01 | S. cerevisiae deletion strains, locus YNL183C, strain NPR1, active compounds read low 0.894 | S. cerevisiae deletion strains, locus YNL209W, strain ssb2, active compounds read low 0.997 | S. cerevisiae deletion strains, locus YNL233W, strain BNI4, active compounds read low 1.02 | S. cerevisiae deletion strains, locus YNL248C, strain rpa49, active compounds read low 1.01 | S. cerevisiae deletion strains, locus YNL250W, strain rad50, active compounds read low 0.982 | S. cerevisiae deletion strains, locus YNL271C, strain bni1, active compounds read low 0.984 | S. cerevisiae deletion strains, locus YNL298W, strain CLA4, active compounds read low 0.987 | S. cerevisiae deletion strains, locus YNL307C, strain MCK1, active compounds read low 0.988 | S. cerevisiae deletion strains, locus YNL322C, strain KRE1 (second series), active compounds read low 1 | S. cerevisiae deletion strains, locus YNL322C, strain KRE1, active compounds read low 1.01 | S. cerevisiae deletion strains, locus YNR049C, strain mso1, active compounds read low 1.01 | S. cerevisiae deletion strains, locus YNR052C, strain pop2, active compounds read low 0.991 | S. cerevisiae deletion strains, locus YOL006C, strain TOP1, active compounds read low 1.03 | S. cerevisiae deletion strains, locus YOL012C, strain htz1 0.942 | S. cerevisiae deletion strains, locus YOL147C, strain pex11, active compounds read low 0.987 | S. cerevisiae deletion strains, locus YOR001W, strain rrp6, active compounds read low 1.01 | S. cerevisiae deletion strains, locus YOR061W, strain CKA2, active compounds read low 1.01 | S. cerevisiae deletion strains, locus YOR069W, strain VPS5, active compounds read low 1.01 | S. cerevisiae deletion strains, locus YOR070C, strain gyp1, active compounds read low 1.01 | S. cerevisiae deletion strains, locus YOR080W, strain dia2, active compounds read low 0.988 | S. cerevisiae deletion strains, locus YOR083W, strain WHI5, active compounds read low 1.01 | S. cerevisiae deletion strains, locus YOR106W, strain vam3, active compounds read low 1.02 | S. cerevisiae deletion strains, locus YOR136W, strain idh2, active compounds read low 0.99 | S. cerevisiae deletion strains, locus YOR144C, strain elg1, active compounds read low 1 | S. cerevisiae deletion strains, locus YOR184W, strain ser1, active compounds read low 0.979 | S. cerevisiae deletion strains, locus YOR231W, strain MKK1, active compounds read low 0.982 | S. cerevisiae deletion strains, locus YOR265W, strain rbl2, active compounds read low 1.01 | S. cerevisiae deletion strains, locus YOR270C, strain vph1, active compounds read low 1.1 | S. cerevisiae deletion strains, locus YOR290C, strain snf2, active compounds read low 0.975 | S. cerevisiae deletion strains, locus YOR316C, strain cot1, active compounds read low 0.997 | S. cerevisiae deletion strains, locus YPL051W, strain arl3, active compounds read low 1.01 | S. cerevisiae deletion strains, locus YPL055C, strain LGE1, active compounds read low 1.02 | S. cerevisiae deletion strains, locus YPL078C, strain atp4, active compounds read low 1.03 | S. cerevisiae deletion strains, locus YPL106C, strain sse1, active compounds read low 0.975 | S. cerevisiae deletion strains, locus YPL240C, strain hsp82, active compounds read low 1.01 | S. cerevisiae deletion strains, locus YPL241C, strain CIN2, active compounds read low 1.01 | S. cerevisiae deletion strains, locus YPL256C, strain CLN2, active compounds read low 1.01 | S. cerevisiae deletion strains, locus YPR119W, strain clb2, active compounds read low 0.99 | S. cerevisiae deletion strains, locus YPR141C, strain kar3, active compounds read low 0.995 | S. cerevisiae deletion strains, locus YPR163C, strain tif3, active compounds read low 0.99 | S. cerevisiae deletion strains, locus YPR167C, strain met16, active compounds read low 0.991 | S. cerevisiae deletion strains, strain wtn01, active compounds read low 0.989 | S. cerevisiae strains, strain wild type, active compounds read low 1
